Source: PubChem BioAssay (NCI)
The panel holds about 79,000 compounds, 15% with a hit somewhere; the sample as a whole holds those more often. Active and inactive are the calls of the source. Rule as the data show it: active = growth inhibition above about 70%; inactive = the rest.

Tests used:
[1] = NCI Yeast Anticancer Drug Screen. Data for the CLN2oe strain (AID 163);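 also: 0% = growth of vehicle-only control cultures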; details: S. cerevisiae CLN2oe strain, stronger effect = higher value
In short: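 Here, growth inhibition in a cell-cycle-altered yeast strain after compound exposure was quantified against vehicle control growth.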

[2] = NCI Yeast Anticancer Drug Screen. Data for the cln2 rad14 strain (AID 165);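 also: 0% = growth equal to vehicle treated cultures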; details: S. cerevisiae cln2 rad14 strain, stronger effect = higher value
In short: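 Growth of compound-exposed yeast (cln2 rad14 genotype) measured and expressed as inhibition relative to vehicle.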

[3] = NCI Yeast Anticancer Drug Screen. Data for the bub3 strain (AID 167); details: S. cerevisiae bub3 mutant strain, stronger effect = higher value
In short: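 Whole-cell yeast assay. The mutant strain was incubated with compounds, and growth inhibition was determined by comparison with vehicle-treated cells.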

[4] = NCI Yeast Anticancer Drug Screen. Data for the wt2 strain (AID 169);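 also: 0% = growth of vehicle-treated yeast cultures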; details: S. cerevisiae wt2 strain growth inhibition, stronger effect = higher value
In short: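 Genetically defined yeast strains from a DNA-repair/cell-cycle panel were used. Compound-exposed yeast growth was measured, and the inhibition was calculated relative to vehicle treatment.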

[5] = NCI Yeast Anticancer Drug Screen. Data for the mlh1 strain (AID 171);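 also: 0% = growth of vehicle-treated control cultures of the same strain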; details: S. cerevisiae mlh1 strain growth inhibition, stronger effect = higher value
In short: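 Here the genetically defined yeast mutant is grown with each compound, and the extent to which its growth falls below that of vehicle-exposed cells is reported.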

[6] = NCI Yeast Anticancer Drug Screen. Data for the sgs1 strain (AID 173);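 also: 0% = growth of vehicle-only control cultures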; details: S. cerevisiae sgs1 mutant, stronger effect = higher value
In short: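 Relative growth inhibition, referenced to vehicle, was determined in a yeast strain with a defined alteration affecting DNA damage repair or cell cycle control after compound exposure.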

[7] = NCI Yeast Anticancer Drug Screen. Data for the mlh1 rad18 strain (AID 175); details: S. cerevisiae mlh1 rad18 strain growth inhibition, stronger effect = higher value
In short: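 In this whole-cell yeast screen, a strain with altered DNA damage repair is challenged with compound, and its growth is measured against matched vehicle-treated controls.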

[8] = NCI Yeast Anticancer Drug Screen. Data for the rad18 strain (AID 177); details: S. cerevisiae rad18 mutant growth inhibition, stronger effect = higher value
In short: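 Screen uses a yeast strain with a defined lesion in DNA damage repair; compound effect is read as loss of growth compared to untreated vehicle cultures.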

[9] = at 5.0 µM (retest, dose inferred, filed as 0.5)
[10] = at 50.0 µM (retest, dose inferred, filed as 5.0)

Measured: growth inhibition

CCCCC(=O)c1c(O)nc2sccn2c1=O
active: [1]; at 33.0 µM 78% | [1]; at 100.0 µM 89% | [3]; at 33.0 µM 94% | [3]; [10] 92% | [3]; at 50.0 µM 87.2% | [3]; at 100.0 µM 96% | [4]; at 11.0 µM 86% | [4]; at 33.0 µM 98% | [4]; at 100.0 µM 99% | [5]; at 3.7 µM 74% | [5]; at 11.0 µM 95% | [5]; at 33.0 µM 97% | [5]; at 100.0 µM 98% | [6]; at 11.0 µM 92% | [6]; at 33.0 µM 97% | [6]; at 100.0 µM 98% | [7]; [10] 95% | [7]; at 50.0 µM 83.4% | [8]; at 11.0 µM 72% | [8]; at 33.0 µM 95% | [8]; at 100.0 µM 97%
inactive: [1]; at 1.2 µM 9% | [1]; at 3.7 µM 5% | [1]; at 11.0 µM 26% | [2]; [9] 22% | [2]; [10] 37% | [2]; at 50.0 µM 53% | [3]; at 1.2 µM 6% | [3]; at 3.7 µM 11% | [3]; [9] 47% | [3]; at 11.0 µM 62% | [4]; at 1.2 µM 7% | [4]; at 3.7 µM 19% | [5]; at 1.2 µM 27% | [6]; at 1.2 µM 33% | [6]; at 3.7 µM 55% | [7]; [9] 63% | [8]; at 1.2 µM 17% | [8]; at 3.7 µM 20%
